# Results from the supplement of paper PMC8728848.
# Many of the other results were omitted from the sample, so the strongest signals are more common in it than they were.
# Legend:
# Experiment in all cases: glycan array binding signal (z-score within array); higher = stronger binding
# Conditions in all cases: glycan notation: IUPAC condensed, linker removed
# [1] = biological target: Fuc(a1-2)Gal(b1-3)GalNAc(b1-4)[Neu5Ac(a2-3)]Gal(b1-4)Glc
# Procedure, shortened: (§1)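 Negative Z-scores can be read as non-binding. The Z-score is calculated within each array and then averaged across arrays of one protein sequence at different concentrations or buffers and across linkers. Arrays, 3228 in all, were curated from the Consortium for Functional Glycomics database and kept only where the protein sequence was available.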
# [2] = biological target: Fuc(a1-2)Gal(b1-4)Glc6S
# Procedure, shortened: as §1
# [3] = biological target: Fuc(a1-2)Gal(b1-4)GlcNAc
# Procedure, shortened: as §1
# [4] = biological target: Fuc(a1-2)Gal3S(b1-4)GlcNAc
# Procedure, shortened: as §1
# [5] = biological target: Fuc(a1-2)[Gal(a1-3)]Gal(b1-3)GlcNAc(b1-3)GalNAc
# Procedure, shortened: as §1
# [6] = biological target: Fuc(a1-2)[Gal(a1-3)]Gal(b1-3)GlcNAc(b1-6)GalNAc
# Procedure, shortened: as §1
# [7] = biological target: Fuc(a1-2)[Gal(a1-3)]Gal(b1-4)Glc
# Procedure, shortened: as §1
# [8] = biological target: Fuc(a1-2)[Gal(a1-3)]Gal(b1-4)GlcNAc(b1-2)Man(a1-3)[Fuc(a1-2)[Gal(a1-3)]Gal(b1-4)GlcNAc(b1-2)Man(a1-6)]Man(b1-4)GlcNAc(b1-4)[Fuc(a1-6)]GlcNAc
# Procedure, shortened: as §1
# [9] = biological target: Fuc(a1-2)[GalNAc(a1-3)]Gal(b1-3)GlcNAc(b1-3)GalNAc
# Procedure, shortened: as §1
# [10] = biological target: Fuc(a1-2)[GalNAc(a1-3)]Gal(b1-4)GlcNAc(b1-3)GalNAc
# Procedure, shortened: as §1
# [11] = biological target: Fuc(a1-2)[GalNAc(a1-3)]Gal(b1-4)GlcNAc(b1-6)GalNAc
# Procedure, shortened: as §1
# [12] = biological target: Fuc(a1-2)[GalNAc(a1-3)]Gal(b1-4)[Fuc(a1-3)]GlcNAc(b1-3)GalNAc
# Procedure, shortened: as §1
# [13] = biological target: Fuc(a1-3)[Gal(b1-4)]GlcNAc(b1-3)Gal(b1-3)[Fuc(a1-4)]GlcNAc
# Procedure, shortened: as §1
# [14] = biological target: Fuc(a1-3)[Gal3S(b1-4)]GlcNAc6S
# Procedure, shortened: as §1
# [15] = biological target: Fuc(a1-3)[GalNAc(b1-4)]GlcNAc
# Procedure, shortened: as §1
# [16] = biological target: Gal(a1-4)GlcNAc
# Procedure, shortened: as §1
# [17] = biological target: Gal(b1-3)Gal
# Procedure, shortened: as §1
# [18] = biological target: Gal(b1-3)Gal(b1-4)GlcNAc
# Procedure, shortened: as §1
# [19] = biological target: Gal(b1-3)GalNAc(b1-4)Gal(b1-4)Glc
# Procedure, shortened: as §1
# [20] = biological target: Gal(b1-3)GlcNAc
# Procedure, shortened: as §1
# [21] = biological target: Gal(b1-3)GlcNAc(b1-6)Gal(b1-4)GlcNAc
# Procedure, shortened: as §1
# [22] = biological target: Gal(b1-4)GlcNAc(b1-2)[Gal(b1-4)GlcNAc(b1-4)]Man(a1-3)[Gal(b1-4)GlcNAc(b1-2)Man(a1-6)]Man(b1-4)GlcNAc(b1-4)GlcNAc
# Procedure, shortened: as §1
# [23] = biological target: Gal(b1-4)GlcNAc(b1-2)[Gal(b1-4)GlcNAc(b1-6)]Man(a1-6)[Gal(b1-4)GlcNAc(b1-2)Man(a1-3)]Man(b1-4)GlcNAc(b1-4)GlcNAc
# Procedure, shortened: as §1
# [24] = biological target: Gal(b1-4)GlcNAc(b1-3)Gal(b1-4)GlcNAc(b1-3)Gal(b1-4)GlcNAc(b1-3)Gal(b1-4)GlcNAc(b1-3)Gal(b1-4)GlcNAc(b1-2)Man(a1-3)[Gal(b1-4)GlcNAc(b1-3)Gal(b1-4)GlcNAc(b1-3)Gal(b1-4)GlcNAc(b1-3)Gal(b1-4)GlcNAc(b1-3)Gal(b1-4)GlcNAc(b1-2)Man(a1-6)]Man(b1-4)GlcNAc(b1-4)[Fuc(a1-6)]GlcNAc
# Procedure, shortened: as §1
# [25] = biological target: Gal(b1-4)GlcNAc(b1-3)Gal(b1-4)GlcNAc(b1-3)Gal(b1-4)GlcNAc(b1-3)Gal(b1-4)GlcNAc(b1-3)Gal(b1-4)GlcNAc(b1-2)[Gal(b1-4)GlcNAc(b1-3)Gal(b1-4)GlcNAc(b1-3)Gal(b1-4)GlcNAc(b1-3)Gal(b1-4)GlcNAc(b1-3)Gal(b1-4)GlcNAc(b1-6)]Man(a1-6)[Gal(b1-4)GlcNAc(b1-3)Gal(b1-4)GlcNAc(b1-3)Gal(b1-4)GlcNAc(b1-3)Gal(b1-4)GlcNAc(b1-3)Gal(b1-4)GlcNAc(b1-2)Man(a1-3)]Man(b1-4)GlcNAc(b1-4)[Fuc(a1-6)]GlcNAc
# Procedure, shortened: as §1
# [26] = biological target: Gal(b1-4)GlcNAc(b1-3)[Fuc(a1-3)GlcNAc(b1-6)]Gal(b1-4)Glc
# Procedure, shortened: as §1
# [27] = biological target: Gal3S(b1-4)Glc
# Procedure, shortened: as §1
# [28] = biological target: Gal3S(b1-4)[Fuc(a1-3)]Glc6S
# Procedure, shortened: as §1
# [29] = biological target: Gal4S(b1-4)GlcNAc
# Procedure, shortened: as §1
# [30] = biological target: GalNAc(a1-3)GalNAc(b1-3)Gal(a1-4)Gal(b1-4)GlcNAc
# Procedure, shortened: as §1
# [31] = biological target: GalNAc(b1-3)Gal(a1-4)Gal(b1-4)GlcNAc(b1-3)Gal(b1-4)Glc
# Procedure, shortened: as §1
# [32] = biological target: GlcNAc(a1-4)Gal(b1-4)GalNAc
# Procedure, shortened: as §1
# [33] = biological target: GlcNAc(a1-4)Gal(b1-4)GlcNAc(b1-3)Gal(b1-4)Glc
# Procedure, shortened: as §1
# [34] = biological target: GlcNAc(b1-2)[GlcNAc(b1-4)]Man(a1-3)[GlcNAc(b1-2)Man(a1-6)]Man(b1-4)GlcNAc(b1-4)GlcNAc
# Procedure, shortened: as §1
# [35] = biological target: GlcNAc(b1-3)Gal(b1-4)GlcNAc(b1-2)[GlcNAc(b1-3)Gal(b1-4)GlcNAc(b1-6)]Man(a1-6)[GlcNAc(b1-3)Gal(b1-4)GlcNAc(b1-2)Man(a1-3)]Man(b1-4)GlcNAc(b1-4)GlcNAc
# Procedure, shortened: as §1
# [36] = biological target: GlcNAc(b1-4)Gal(b1-4)GlcNAc
# Procedure, shortened: as §1
# [37] = biological target: Man(a1-3)[Man(a1-6)]Man
# Procedure, shortened: as §1
# [38] = biological target: Neu5Ac(a2-3)Gal(b1-3)GalNAc(b1-4)[Neu5Ac(a2-8)Neu5Ac(a2-3)]Gal(b1-4)Glc
# Procedure, shortened: as §1
# [39] = biological target: Neu5Ac(a2-3)Gal(b1-3)GlcNAc(b1-2)Man(a1-3)[Neu5Ac(a2-3)Gal(b1-3)GlcNAc(b1-2)Man(a1-6)]Man(b1-4)GlcNAc(b1-4)GlcNAc
# Procedure, shortened: as §1
# [40] = biological target: Neu5Ac(a2-3)Gal(b1-3)GlcNAc(b1-3)GalNAc
# Procedure, shortened: as §1
# [41] = biological target: Neu5Ac(a2-3)Gal(b1-3)[Fuc(a1-4)]GlcNAc
# Procedure, shortened: as §1
# [42] = biological target: Neu5Ac(a2-3)Gal(b1-3)[GlcNAc(b1-6)]GalNAc
# Procedure, shortened: as §1
# [43] = biological target: Neu5Ac(a2-3)Gal(b1-3)[Neu5Ac(a2-6)]GalNAc
# Procedure, shortened: as §1
# [44] = biological target: Neu5Ac(a2-3)Gal(b1-4)GlcNAc(b1-2)Man(a1-3)[Neu5Ac(a2-3)Gal(b1-4)GlcNAc(b1-2)Man(a1-6)]Man(b1-4)GlcNAc(b1-4)[Fuc(a1-6)]GlcNAc
# Procedure, shortened: as §1
# [45] = biological target: Neu5Ac(a2-3)Gal(b1-4)GlcNAc(b1-2)[Neu5Ac(a2-3)Gal(b1-4)GlcNAc(b1-6)]Man(a1-6)[Neu5Ac(a2-3)Gal(b1-4)GlcNAc(b1-2)Man(a1-3)][GlcNAc(b1-4)]Man(b1-4)GlcNAc(b1-4)GlcNAc
# Procedure, shortened: as §1
# [46] = biological target: Neu5Ac(a2-3)Gal(b1-4)GlcNAc(b1-3)Gal(b1-4)GlcNAc(b1-3)GalNAc
# Procedure, shortened: as §1
# [47] = biological target: Neu5Ac(a2-3)Gal(b1-4)[Fuc(a1-3)]GlcNAc(b1-2)Man
# Procedure, shortened: as §1
# [48] = biological target: Neu5Ac(a2-6)Gal(b1-4)GlcNAc(b1-2)Man(a1-3)[Man(a1-6)]Man(b1-4)GlcNAc(b1-4)GlcNAc
# Procedure, shortened: as §1
# [49] = biological target: Neu5Ac(a2-6)Gal(b1-4)GlcNAc(b1-2)Man(a1-6)[Man(a1-3)]Man(b1-4)GlcNAc(b1-4)GlcNAc
# Procedure, shortened: as §1
# [50] = biological target: Neu5Ac(a2-6)Gal(b1-4)GlcNAc(b1-6)[Gal(b1-3)]GalNAc
# Procedure, shortened: as §1
# [51] = biological target: Neu5Ac(a2-8)Neu5Ac(a2-3)Gal(b1-4)Glc
# Procedure, shortened: as §1
# [52] = biological target: Neu5Ac(a2-8)Neu5Ac(a2-8)Neu5Ac(a2-3)Gal(b1-4)Glc
# Procedure, shortened: as §1
# [53] = biological target: Neu5Ac(b2-6)GalNAc
# Procedure, shortened: as §1
# [54] = biological target: Neu5Gc(a2-8)Neu5Gc(a2-6)Gal(b1-4)GlcNAc
# Procedure, shortened: as §1
binder,measurement,setting,value
Pwp1 (Candida glabrata) (protein) MGSSHHHHHHSSGLVPRGSHMASANPISITNVCQFPDNWARTAGFQATTVRLGLTIASNTYKELLNYPGLFNFATQKATVTQPNFSISGFPFFTGLYGLTVWPINLLVELQGYFVPPESGNYTFTLQGSDDAAILFFANPSTFACGSQNDWPQPREADITVTDTLVPSRTLYLVKGVAYPIRIAYYNGSGDGKLNVSFKDPSGTTHTDWKGYVWQYSNTCSTCTYT,glycan array binding signal (z-score),[1],2.14
same,glycan array binding signal (z-score),[2],-0.871
same,glycan array binding signal (z-score),[3],0.296
same,glycan array binding signal (z-score),[4],0.714
same,glycan array binding signal (z-score),[5],0.778
same,glycan array binding signal (z-score),[6],0.51
same,glycan array binding signal (z-score),[7],-0.087
same,glycan array binding signal (z-score),[8],0.301
same,glycan array binding signal (z-score),[9],2.44
same,glycan array binding signal (z-score),[10],2.36
same,glycan array binding signal (z-score),[11],0.906
same,glycan array binding signal (z-score),[12],-0.825
same,glycan array binding signal (z-score),[13],3.12
same,glycan array binding signal (z-score),[14],1.94
same,glycan array binding signal (z-score),[15],-1.67
same,glycan array binding signal (z-score),[16],0.974
same,glycan array binding signal (z-score),[17],0.861
same,glycan array binding signal (z-score),[18],-0.314
same,glycan array binding signal (z-score),[19],1.92
same,glycan array binding signal (z-score),[20],0.448
same,glycan array binding signal (z-score),[21],-1.46
same,glycan array binding signal (z-score),[22],-0.345
same,glycan array binding signal (z-score),[23],0.454
same,glycan array binding signal (z-score),[24],-0.637
same,glycan array binding signal (z-score),[25],-3.11
same,glycan array binding signal (z-score),[26],-1
same,glycan array binding signal (z-score),[27],0.803
same,glycan array binding signal (z-score),[28],-0.627
same,glycan array binding signal (z-score),[29],0.267
same,glycan array binding signal (z-score),[30],-0.037
same,glycan array binding signal (z-score),[31],1.77
same,glycan array binding signal (z-score),[32],-1.74
same,glycan array binding signal (z-score),[33],1.72
same,glycan array binding signal (z-score),[34],0.374
same,glycan array binding signal (z-score),[35],0.839
same,glycan array binding signal (z-score),[36],-2.23
same,glycan array binding signal (z-score),[37],-1.51
same,glycan array binding signal (z-score),[38],0.23
same,glycan array binding signal (z-score),[39],1.89
same,glycan array binding signal (z-score),[40],0.585
same,glycan array binding signal (z-score),[41],-1.74
same,glycan array binding signal (z-score),[42],3.78
same,glycan array binding signal (z-score),[43],0.612
same,glycan array binding signal (z-score),[44],0.747
same,glycan array binding signal (z-score),[45],2.29
same,glycan array binding signal (z-score),[46],0.411
same,glycan array binding signal (z-score),[47],-1.41
same,glycan array binding signal (z-score),[48],-0.785
same,glycan array binding signal (z-score),[49],0.335
same,glycan array binding signal (z-score),[50],-1.62
same,glycan array binding signal (z-score),[51],0.642
same,glycan array binding signal (z-score),[52],-0.355
same,glycan array binding signal (z-score),[53],1.13
same,glycan array binding signal (z-score),[54],1.17
